# According to ChEMBL document CHEMBL3988442, “University of Dundee, Small-Polar-MMV Screening Library” (2021):
# Hit rate of the full screen: of about 48,000 compounds, about 13,000 (27%) showed an effect of 50% or more. The list shows a part of the results.
# Test system: Wolbachia pipientis
# Assay: Anti-Wolbachia Cell-Based Screen
# Type: functional
# Set-up: scale not given: in the data most compounds retested in dose-response had high values
# Details: 5 µM
row,Compound,Percent Effect [%]
1,Cc1ccccc1CS(=O)(=O)NCCCN1CCCC1,-20.74
2,Oc1nc(N2CCOCC2)nc2c1CCN(Cc1cccc(F)c1)CC2,117
3,Cc1ccccc1[C@@H]1CN(CCOCCO)C[C@H]1C(=O)O,-28.11
4,CCc1nnc2n1CCN(C(=O)CN(C)Cc1ccccc1)C2,-3.292
5,Cc1cccc(CC2COCCN(Cc3nccn3C)C2)n1 (centres undefined),119.1
6,O=C1CCCN1CCN1CCCCC1Cn1cncn1 (centres undefined),1.495
7,COCCN1C[C@H]2CC[C@@H]1CN(C(=O)c1ccc(Cl)cc1)C2,3.109
8,CSCCNC(=O)c1coc(COc2ccc(F)cc2)n1,-7.576
9,Cc1cc(N(C)C)nc(C2COCCN2Cc2csc(C)n2)n1 (centres undefined),76.41
10,NC(=O)CN1C(=O)CO[C@H]2CN(Cc3ccccc3)C[C@H]21,-7.855
11,COc1ccc(CN(C)[C@@H]2CN(S(=O)(=O)C(C)C)C[C@H]2O)cc1,105.6
12,CC(C#N)CSc1ccccc1NCC(=O)NC(=O)NC(C)(C)C (centres undefined),-19.45
13,CN1CCC(c2cc(C(F)(F)F)n3ccnc3n2)CC1,137.1
14,CCOc1ccc(C(=O)NC2CCN(c3ncccn3)CC2)cc1C,5.908
15,Cc1cnc(CN2CCN(c3ccnc(-c4ccccc4)n3)CC2)cn1,144.2
16,CCc1cc(C(=O)NCC2CCN(Cc3cccc(C)n3)C2)on1 (centres undefined),1.32
17,COCC(=O)NCc1cc(=O)n2c(n1)CN(Cc1ccncc1)CCC2,99.24
18,COc1cc(CNCc2c(C)nn(C)c2N(C)C)ccn1,-5.351
19,Cl.OC[C@H]1CC[C@]2(CC1)CN(Cc1ccccc1F)Cc1ccccc1O2,-7.813
20,Cc1ccc(-n2cnc(Cl)c2CO)cc1,81.89
21,CCCC1CCCN(Cc2csc(-c3cnn(C)c3)n2)CC1 (centres undefined),-16.04
22,CC(C)(O)C1CCCN(C(=O)Nc2nc(-c3ccccc3)ns2)C1 (centres undefined),-3.959
23,CC(C)c1nc(C2CCCN2Cc2ccno2)no1 (centres undefined),-3.719
24,COc1c(CNCc2cccc(CS(C)(=O)=O)c2)c(C)nn1C,-2.544
25,NC(=O)NC1CCN(Cc2ccc(Br)c(F)c2)CC1,-13.64
26,COc1cccc(CNc2cc(C)nc(-c3ccncc3)n2)c1O,-14.65

row,Compound,Percent Effect [%]
1,CNC(=O)c1nc(CN2CCOC(CCCC(C)C)C2)no1 (centres undefined),2.803
2,CC(O)CN(Cc1cccc(C(N)=O)c1)c1ccccc1 (centres undefined),-3.401
3,COCCS(=O)(=O)N(Cc1cscn1)c1ccccc1,-16.91
4,CNC(=O)c1cccc(NC(=O)NCc2ccc(SC)cc2)c1C,-19.71
5,Cc1nc(C)n(C2CCCN(C(=O)c3cn4c(C)cccc4n3)C2)n1 (centres undefined),8.927
6,Cn1cc(CN2CCCC23CCN(C(=O)c2cccn2C)CC3)cn1.O=C(O)C(F)(F)F,-11.73
7,CN(CCC(=O)NC1CC1)Cc1ccc(Cl)s1,-12.79
8,Cc1ccc(CN2CC[C@@H]3[C@@H](CO[C@H]3CN3CCN(C)CC3)C2)cc1.O=C(O)C(F)(F)F.O=C(O)C(F)(F)F.O=C(O)C(F)(F)F,118.8
9,Cc1cc(Br)c(O)c(C(=O)N2CCC(CN3CCCCCC3)CC2)c1,20
10,CN1CCc2nc(C3CCCN(S(=O)(=O)N4CCCC4)C3)ncc2C1 (centres undefined),92.03
11,Cn1cc(C(=O)N2CCCC(c3cc(O)n(C)n3)C2)cn1 (centres undefined),108
12,Cc1nc(CN2C(=O)CCC23CCN(Cc2cccn2C)CC3)cs1.O=C(O)C(F)(F)F.O=C(O)C(F)(F)F,110.4
13,c1csc(-c2nnc(CSCCN3CCOCC3)o2)c1,0.2217
14,Cc1cccc(C(=O)N2CCn3cc(CNC(=O)CC4CC4)nc3C2)n1,2.995
15,COc1cccn(Cc2nnc(-c3cccc(F)c3)o2)c1=O,-11.98
16,CCNC(=O)N1C[C@@H]2OCC(=O)N(CC3CCCCC3)[C@@H]2C1,-5.369
17,CCCNC(=O)C(C)Nc1ccn(Cc2ccccn2)n1 (centres undefined),6.912
18,Cc1ccccc1N1CCCN(C(=O)c2nn(C)cc2Cl)CC1,7.51
19,Cc1cc(NC(=O)N(C)C2CCN(c3ccccc3F)C2=O)n(C)n1 (centres undefined),-7.553
20,Cc1cc(Nc2nc(C)cs2)nc(C2CCCCN2CCO)n1 (centres undefined),-3.809
21,O=C(N[C@@H]1CN(c2ncccn2)C[C@@H]2CCCO[C@@H]21)c1cnccn1.O=C(O)C(F)(F)F,-32.47
22,CCc1noc(C(C)N2CCN(CC(=O)N3CCOCC3)CC2)n1 (centres undefined),97.96
23,CCOC[C@H]1CC[C@H]2[C@H](CCN2C(=O)c2ccncc2F)O1.O=C(O)C(F)(F)F,0.195
24,CC(C)n1cnnc1CN(C)Cc1cnc(-c2ccco2)nc1,-3.944
25,COC(=O)CCCN(C)C(=O)c1cc(F)cc2[nH]cnc12,-15.15
26,CC(C(=O)N1CCOCC1)n1cncn1 (centres undefined),74.2

row,Compound,Percent Effect [%]
1,CC(C)(C)c1ncc(CNCC2CCCn3ccnc32)s1 (centres undefined),-12.55
2,CC(Oc1ccc(F)cc1F)C(=O)N1CCC2(CC1)CC(=O)N(C)C2 (centres undefined),-15.1
3,FC(F)(F)c1cccc(CN2CCOC[C@H](Oc3cccnc3)C2)c1,-1.353
4,COc1ccc(CNC(=O)Nc2ccc(CN3CCOC3=O)cc2)cc1,12.97
5,COc1cc(NC(=O)C2CC(=O)N(c3cccc(Br)c3)C2)ncn1 (centres undefined),-7.851
6,CCN(CC)C(=O)Cn1c(=O)n(Cc2ccco2)c2ncccc21,92.26
7,O=C(NCCCO)C1CC(=O)N(c2n[nH]c3cccc(F)c23)C1 (centres undefined),13.85
8,CCS(=O)(=O)NCCCNc1ncnc2cc(F)c(F)cc12,-7.857
9,CCCOc1ccc(CNC2CCCc3c2cnn3CC)cc1OC (centres undefined),1.181
10,COc1cc(N2CCC3(CC2)CC(N2CCOCC2)CO3)ncn1 (centres undefined),-10.74
11,Cc1ccccc1C1(C(=O)N2CCOC(C)C2)CCOCC1 (centres undefined),-22.89
12,COc1ccc(OC)c(C2CCN(C3CCN(C(C)=O)CC3)C2)c1 (centres undefined),-1.425
13,CCN1CCn2c(C)cnc2C12CCN(C(=O)c1cscn1)CC2.O=C(O)C(F)(F)F.O=C(O)C(F)(F)F,113.9
14,Cc1cc(C(=O)Nc2ccn(CCCN3CCCC3)n2)c(C)o1,100.8
15,Cc1cc(C2CCCN2C(=O)Cn2c(C)cc(=O)c3ccccc32)on1 (centres undefined),-2.941
16,CCN1CCN(C(=O)c2ccc(OC)nn2)c2ccccc21,6.209
17,COCCN(Cc1cccs1)C(=O)c1ccc(=O)n(C)c1,-19.51
18,COCCOCC(=O)N1CCC2(CCCN(C3CCOCC3)C2=O)C1 (centres undefined),121
19,Cc1csc(CNc2ccc(-c3nc(C4CC4)no3)cn2)n1,8.683
20,CN1CCC(C(=O)N2CCC(c3ccc4c(N)n[nH]c4n3)CC2)CC1,104
21,Fc1cccc(-n2cccn2)c1NCc1nnc(C2CC2)o1,-10.01
22,O=C(c1c[nH]c(=O)c(Cl)c1)N1CCc2ccccc2C1,10.27
23,Cn1cnc(S(=O)(=O)NCC2(O)CCc3ccccc32)c1 (centres undefined),-54.8
24,CCc1ccccc1OC1CN(C(=O)c2sccc2N)C1,9.804
25,O=C(NCc1cnc2n1CCN(Cc1ccsc1)CC2)C1CCC1.O=C(O)C(F)(F)F,-9.045
26,Cn1ccc2c(C(=O)NCC3(C(N)=O)CCOCC3)cccc21,-19.6

row,Compound,Percent Effect [%]
1,O=C(C1CCC1)N1CCCC1c1nnc2n1CCCCC2 (centres undefined),-4.579
2,CC(C)Oc1ccc(C(=O)NCc2ccnc(N3CCCC3)c2)cn1,1.854
3,N#CCCN1CC(O)CN(C(=O)c2cccc(C(F)(F)F)c2)CC1=O (centres undefined),98.63
4,CC(=O)c1ccc(OCC(=O)NS(=O)(=O)c2ccc(Cl)s2)cc1,1.494
5,O=C(COCC1CC1)NCC(c1ccccc1)N1CCc2sccc2C1 (centres undefined),1.717
6,CC(C)=CCCC(C)CN1CCC(n2cc(C(C)(C)O)nn2)CC1 (centres undefined),-10.5
7,CC(c1ccc(C(=O)NCCc2nc(N)cc(O)n2)o1)N1CCCCC1 (centres undefined),6.141
8,Cn1ccc(C(=O)N2CCCC2c2ccc3c(c2)OCCO3)cc1=O (centres undefined),4.386
9,CCCc1cc(C(=O)NCCCn2nnc3ccccc32)no1,2.161
10,CC(C)C1CN(c2nccc(N)n2)CCC(=O)N1Cc1ccc(F)cc1 (centres undefined),6.607
11,O=C(CCn1ccc(=O)[nH]c1=O)N1CCC(OCc2cccnc2)CC1,17.72
12,Cc1nc[nH]c1-c1nc2cc(S(=O)(=O)N3CCCC3)ccc2n1C,-21.22
13,Cc1cc(Nc2ccccn2)nc(C2CCCN(CCO)C2)n1.O=CO (centres undefined),136
14,CCOCCn1c(=O)n(Cc2ccc(F)cc2)c2ncc(C(=O)O)cc21,0.5283
15,Cc1cccc(N2CCOCC3(C2)CN(c2cccnc2)C(=O)CO3)n1 (centres undefined),106.1
16,O=C(C1CC1)N(CCc1ccccc1)C1CCOC1 (centres undefined),-3.562
17,COCCN1CCC(c2cncc(-c3ccccc3C)n2)CC1,100.9
18,Cc1ccccc1-c1cncc(C2CCN(C(C)C)CC2)n1,-0.08562
19,NC(=O)CC1CCCN(c2cncc(OCc3ccccc3)n2)C1 (centres undefined),95.75
20,Cn1ccnc1-c1cccc(NC(=O)NCCN2CCOCC2)c1,1.066
21,COC(=O)C(C)(C)NC(=O)C1CC(=O)N(CC2CC2)C1 (centres undefined),110.1
22,O=S(=O)(CCN1CCOC(Cn2cccn2)C1)c1ccccc1 (centres undefined),-8.739
23,Cc1ccc(NC(=O)C2CSCN2C(=O)c2cnccn2)c(C)c1 (centres undefined),-0.3998
24,CCn1cncc1C1CC(=O)Nc2c1c(C)nn2-c1ccc(C)cc1 (centres undefined),-3.451
25,CCc1nnc2n1CCN(C(=O)c1cc3cc(F)ccc3[nH]1)C2,1.688
26,CN(C)CC1CN(c2cnc3ccccc3n2)CCO1 (centres undefined),11.03
